Legend:
Experiment in all cases: DAPPL (digital affinity profiling via proximity ligation, sequencing); 10 mM Tris-HCl pH 7.5, 50 mM NaCl, 1 mM DTT, 4% glycerol, room temperature, 30 min; GST-TFs on glutathione beads, 16-mer random dsDNA library, 0.1% formaldehyde crosslink after washing; high values mean tight binding
Settings in all cases: protein: recombinant; tags: N-terminal GST; dsDNA, one strand shown
FLI1 = target: T1, FLI1 (Homo sapiens, UniProt Q01543 1-452)
T1 sequence: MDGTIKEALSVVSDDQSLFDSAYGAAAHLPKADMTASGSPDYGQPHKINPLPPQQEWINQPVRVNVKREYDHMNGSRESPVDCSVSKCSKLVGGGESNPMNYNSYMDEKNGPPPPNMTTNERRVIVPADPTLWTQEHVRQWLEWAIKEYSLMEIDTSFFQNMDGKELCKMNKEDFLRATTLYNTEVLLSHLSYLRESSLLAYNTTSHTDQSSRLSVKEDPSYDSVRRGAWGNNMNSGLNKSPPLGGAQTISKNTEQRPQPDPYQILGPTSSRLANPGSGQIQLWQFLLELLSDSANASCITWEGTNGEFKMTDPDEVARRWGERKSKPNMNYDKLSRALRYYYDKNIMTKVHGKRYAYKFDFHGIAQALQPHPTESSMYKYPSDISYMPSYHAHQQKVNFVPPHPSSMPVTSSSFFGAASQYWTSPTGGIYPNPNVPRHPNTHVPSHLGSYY
Procedure, shortened: (§1)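 Yeast served to express human transcription factors as GST fusions, which were then captured on glutathione beads and labelled with DNA barcodes. Pooled with a tag-only sample, they were incubated with 200 nmole of a 16-mer random double-stranded DNA library for 30 min at room temperature in Tris/NaCl/DTT/glycerol buffer, washed, crosslinked with 0.1% formaldehyde, ligated by proximity, amplified by PCR and sequenced. Dividing each hexamer's read frequency for a factor by its frequency for the tag-only sample gives the binding signal.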

GABPA = target: T2, GABPA (Homo sapiens, UniProt Q06546 1-454)
T2 sequence: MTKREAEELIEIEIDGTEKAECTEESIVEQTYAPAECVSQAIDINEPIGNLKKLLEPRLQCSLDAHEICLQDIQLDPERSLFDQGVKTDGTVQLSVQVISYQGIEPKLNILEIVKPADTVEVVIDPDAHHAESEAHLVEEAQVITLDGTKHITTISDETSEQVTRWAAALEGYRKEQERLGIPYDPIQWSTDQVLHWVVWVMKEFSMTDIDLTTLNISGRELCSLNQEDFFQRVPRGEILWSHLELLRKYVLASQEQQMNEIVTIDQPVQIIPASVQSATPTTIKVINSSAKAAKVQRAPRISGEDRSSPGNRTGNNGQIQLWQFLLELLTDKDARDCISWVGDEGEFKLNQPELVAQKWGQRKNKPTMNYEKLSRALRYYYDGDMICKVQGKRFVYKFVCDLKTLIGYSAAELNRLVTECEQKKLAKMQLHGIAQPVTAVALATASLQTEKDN
Procedure, shortened: as §1

ERG = target: T3, ERG (Homo sapiens, UniProt P11308 1-479)
T3 sequence: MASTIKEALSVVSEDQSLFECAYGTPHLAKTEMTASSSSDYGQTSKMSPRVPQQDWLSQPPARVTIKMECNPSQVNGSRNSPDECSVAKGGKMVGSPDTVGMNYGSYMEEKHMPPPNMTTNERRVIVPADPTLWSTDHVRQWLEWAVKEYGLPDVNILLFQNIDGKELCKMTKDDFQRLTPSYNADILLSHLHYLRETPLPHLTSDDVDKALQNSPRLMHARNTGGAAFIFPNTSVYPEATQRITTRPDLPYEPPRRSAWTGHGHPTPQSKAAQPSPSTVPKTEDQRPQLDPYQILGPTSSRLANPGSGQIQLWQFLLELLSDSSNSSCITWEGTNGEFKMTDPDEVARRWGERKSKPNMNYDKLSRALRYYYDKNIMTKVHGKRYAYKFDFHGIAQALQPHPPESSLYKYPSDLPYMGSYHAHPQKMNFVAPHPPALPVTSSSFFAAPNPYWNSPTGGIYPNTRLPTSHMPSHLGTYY
Procedure, shortened: as §1

ELF1 = ELF1 (Homo sapiens, UniProt P32519 1-619)
Procedure, shortened: as §1

SPIB = SPIB (Homo sapiens, UniProt Q01892 1-262)
Procedure, shortened: as §1

ELK3 = target: T4, ELK3 (Homo sapiens, UniProt P41970 1-407)
T4 sequence: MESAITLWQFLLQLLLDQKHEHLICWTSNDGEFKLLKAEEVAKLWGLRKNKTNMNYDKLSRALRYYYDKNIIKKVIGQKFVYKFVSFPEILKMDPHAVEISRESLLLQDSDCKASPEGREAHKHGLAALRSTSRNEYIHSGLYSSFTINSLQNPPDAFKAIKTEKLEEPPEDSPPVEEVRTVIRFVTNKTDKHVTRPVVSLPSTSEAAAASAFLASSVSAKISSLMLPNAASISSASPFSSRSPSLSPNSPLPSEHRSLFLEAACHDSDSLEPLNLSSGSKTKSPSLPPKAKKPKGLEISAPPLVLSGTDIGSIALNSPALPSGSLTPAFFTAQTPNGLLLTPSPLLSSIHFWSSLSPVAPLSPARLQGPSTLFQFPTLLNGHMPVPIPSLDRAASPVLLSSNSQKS
Procedure, shortened: as §1

ETV2 = target: T5, ETV2 (Homo sapiens, UniProt O00321 1-342)
T5 sequence: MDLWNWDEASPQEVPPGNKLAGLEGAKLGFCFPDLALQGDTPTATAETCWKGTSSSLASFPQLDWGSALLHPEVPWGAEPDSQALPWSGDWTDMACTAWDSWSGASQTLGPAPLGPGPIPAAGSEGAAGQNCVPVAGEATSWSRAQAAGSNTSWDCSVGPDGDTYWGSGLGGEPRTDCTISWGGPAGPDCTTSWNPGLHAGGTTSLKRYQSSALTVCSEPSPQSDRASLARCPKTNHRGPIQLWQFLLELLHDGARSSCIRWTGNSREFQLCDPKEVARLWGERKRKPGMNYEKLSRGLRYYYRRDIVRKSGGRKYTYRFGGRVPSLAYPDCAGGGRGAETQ
Procedure, shortened: as §1

ELF3 = target: T6, ELF3 (Homo sapiens, UniProt P78545 1-371)
T6 sequence: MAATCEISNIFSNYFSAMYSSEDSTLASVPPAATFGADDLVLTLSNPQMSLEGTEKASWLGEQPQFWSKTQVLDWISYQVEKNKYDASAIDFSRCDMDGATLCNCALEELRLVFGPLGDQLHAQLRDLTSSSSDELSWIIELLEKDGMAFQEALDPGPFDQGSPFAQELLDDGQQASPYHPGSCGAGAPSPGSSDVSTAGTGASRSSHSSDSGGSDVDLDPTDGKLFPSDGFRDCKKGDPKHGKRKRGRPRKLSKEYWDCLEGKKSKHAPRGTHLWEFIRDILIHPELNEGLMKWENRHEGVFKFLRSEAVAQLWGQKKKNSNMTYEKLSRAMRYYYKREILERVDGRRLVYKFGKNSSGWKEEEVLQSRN
Procedure, shortened: as §1

ETV1 = ETV1 (Homo sapiens, UniProt P50549 1-477)
Procedure, shortened: as §1

ERF = target: T7, ERF (Homo sapiens, UniProt P50548 1-548)
T7 sequence: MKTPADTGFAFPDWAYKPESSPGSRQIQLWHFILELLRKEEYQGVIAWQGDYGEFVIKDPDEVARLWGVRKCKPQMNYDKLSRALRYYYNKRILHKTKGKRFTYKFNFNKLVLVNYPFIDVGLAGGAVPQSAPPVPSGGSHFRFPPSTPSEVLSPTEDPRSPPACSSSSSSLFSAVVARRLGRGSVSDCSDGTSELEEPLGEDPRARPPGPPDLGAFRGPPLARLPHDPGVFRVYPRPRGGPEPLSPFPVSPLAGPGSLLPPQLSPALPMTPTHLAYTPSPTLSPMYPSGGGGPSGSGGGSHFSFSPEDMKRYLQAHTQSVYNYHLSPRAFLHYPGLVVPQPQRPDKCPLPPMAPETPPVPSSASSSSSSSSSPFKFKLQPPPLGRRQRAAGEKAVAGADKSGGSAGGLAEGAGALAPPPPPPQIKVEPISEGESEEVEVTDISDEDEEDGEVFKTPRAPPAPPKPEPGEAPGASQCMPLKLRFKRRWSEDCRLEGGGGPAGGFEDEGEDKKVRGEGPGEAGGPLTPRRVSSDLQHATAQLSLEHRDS
Procedure, shortened: as §1

ETV3L = target: T8, ETV3L (Homo sapiens, UniProt Q6ZN32 1-361)
T8 sequence: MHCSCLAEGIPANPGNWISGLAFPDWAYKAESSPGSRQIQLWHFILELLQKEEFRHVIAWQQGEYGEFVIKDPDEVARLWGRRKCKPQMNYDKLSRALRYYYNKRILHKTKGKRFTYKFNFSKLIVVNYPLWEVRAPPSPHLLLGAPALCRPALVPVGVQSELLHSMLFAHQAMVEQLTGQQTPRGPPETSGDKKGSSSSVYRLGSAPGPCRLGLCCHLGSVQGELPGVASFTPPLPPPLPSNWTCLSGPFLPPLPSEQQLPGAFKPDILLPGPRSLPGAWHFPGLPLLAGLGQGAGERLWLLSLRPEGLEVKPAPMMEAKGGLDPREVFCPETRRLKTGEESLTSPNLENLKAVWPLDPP
Procedure, shortened: as §1

ETV3 = target: T9, ETV3 (Homo sapiens, UniProt P41162-2 1-143)
T9 sequence: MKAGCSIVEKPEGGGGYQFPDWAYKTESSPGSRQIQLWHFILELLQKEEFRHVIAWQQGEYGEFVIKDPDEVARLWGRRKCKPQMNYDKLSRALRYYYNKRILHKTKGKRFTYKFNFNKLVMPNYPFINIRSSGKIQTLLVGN
Procedure, shortened: as §1

ETV6 = ETV6 (Homo sapiens, UniProt P41212 1-452)
Procedure, shortened: as §1

Sequence of ETV6 (P41212 whole entry): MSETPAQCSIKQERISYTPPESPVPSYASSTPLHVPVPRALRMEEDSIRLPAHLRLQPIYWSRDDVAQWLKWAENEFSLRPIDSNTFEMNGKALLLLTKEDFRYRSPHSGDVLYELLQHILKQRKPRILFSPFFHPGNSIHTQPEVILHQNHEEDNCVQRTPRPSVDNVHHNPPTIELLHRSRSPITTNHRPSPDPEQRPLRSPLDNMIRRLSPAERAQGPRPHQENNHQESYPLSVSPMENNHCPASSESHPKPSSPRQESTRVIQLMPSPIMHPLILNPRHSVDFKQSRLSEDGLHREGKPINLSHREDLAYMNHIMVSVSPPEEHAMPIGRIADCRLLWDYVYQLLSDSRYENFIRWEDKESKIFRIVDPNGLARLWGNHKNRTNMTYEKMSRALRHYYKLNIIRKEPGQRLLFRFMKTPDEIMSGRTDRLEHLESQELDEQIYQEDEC
Sequence of ETV1 (P50549 whole entry): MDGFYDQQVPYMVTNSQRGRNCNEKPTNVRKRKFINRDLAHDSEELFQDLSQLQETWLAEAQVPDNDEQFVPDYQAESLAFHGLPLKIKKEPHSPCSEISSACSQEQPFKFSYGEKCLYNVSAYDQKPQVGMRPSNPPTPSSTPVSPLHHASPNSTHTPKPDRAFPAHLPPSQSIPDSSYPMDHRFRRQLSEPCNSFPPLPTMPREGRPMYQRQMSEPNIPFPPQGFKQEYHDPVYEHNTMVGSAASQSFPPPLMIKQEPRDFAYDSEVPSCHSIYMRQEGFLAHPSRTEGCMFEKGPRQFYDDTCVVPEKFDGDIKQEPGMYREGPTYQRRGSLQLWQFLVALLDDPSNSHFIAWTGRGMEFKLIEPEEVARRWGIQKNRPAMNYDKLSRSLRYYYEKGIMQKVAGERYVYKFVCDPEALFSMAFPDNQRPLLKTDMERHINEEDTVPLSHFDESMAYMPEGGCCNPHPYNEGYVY
Sequence of ELF1 (P32519 whole entry): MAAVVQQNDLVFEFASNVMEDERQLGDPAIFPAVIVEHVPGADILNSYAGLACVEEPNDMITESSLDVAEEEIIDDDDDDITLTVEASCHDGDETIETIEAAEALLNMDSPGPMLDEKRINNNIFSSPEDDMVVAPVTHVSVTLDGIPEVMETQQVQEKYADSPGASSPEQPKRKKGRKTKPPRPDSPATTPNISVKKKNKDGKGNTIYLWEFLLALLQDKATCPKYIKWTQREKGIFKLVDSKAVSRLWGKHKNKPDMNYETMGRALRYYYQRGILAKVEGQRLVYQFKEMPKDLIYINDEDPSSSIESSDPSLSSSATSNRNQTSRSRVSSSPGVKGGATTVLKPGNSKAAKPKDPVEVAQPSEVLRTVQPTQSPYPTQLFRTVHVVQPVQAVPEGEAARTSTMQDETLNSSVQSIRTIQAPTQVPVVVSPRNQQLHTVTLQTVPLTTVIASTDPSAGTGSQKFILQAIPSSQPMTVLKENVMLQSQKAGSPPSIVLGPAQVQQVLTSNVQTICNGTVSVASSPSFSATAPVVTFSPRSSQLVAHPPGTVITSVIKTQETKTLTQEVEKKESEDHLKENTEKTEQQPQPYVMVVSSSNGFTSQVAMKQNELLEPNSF
Sequence of SPIB (Q01892 whole entry): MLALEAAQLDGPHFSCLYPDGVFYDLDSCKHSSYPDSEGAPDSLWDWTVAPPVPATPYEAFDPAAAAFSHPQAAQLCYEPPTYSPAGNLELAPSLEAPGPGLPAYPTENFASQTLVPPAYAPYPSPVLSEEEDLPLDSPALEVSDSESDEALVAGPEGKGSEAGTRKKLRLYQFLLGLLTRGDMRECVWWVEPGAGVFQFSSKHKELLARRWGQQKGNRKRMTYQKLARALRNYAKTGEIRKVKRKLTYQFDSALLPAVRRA

## TCTGGA
FLI1
  binding signal: 1.02 fold enrichment (6-mer frequency, TF over GST control)
GABPA
  binding signal: 1.05 fold enrichment (6-mer frequency, TF over GST control)
ERG
  binding signal: 1.04 fold enrichment (6-mer frequency, TF over GST control)
ELF1
  binding signal: 1.01 fold enrichment (6-mer frequency, TF over GST control)
SPIB
  binding signal: 1.01 fold enrichment (6-mer frequency, TF over GST control)
ELK3
  binding signal: 1.2 fold enrichment (6-mer frequency, TF over GST control)
ETV2
  binding signal: 1.15 fold enrichment (6-mer frequency, TF over GST control)
ELF3
  binding signal: 1.06 fold enrichment (6-mer frequency, TF over GST control)
ETV1
  binding signal: 1.2 fold enrichment (6-mer frequency, TF over GST control)
ERF
  binding signal: 1.06 fold enrichment (6-mer frequency, TF over GST control)
ETV3L
  binding signal: 1.1 fold enrichment (6-mer frequency, TF over GST control)
ETV3
  binding signal: 1.05 fold enrichment (6-mer frequency, TF over GST control)
ETV6
  binding signal: 1.07 fold enrichment (6-mer frequency, TF over GST control)

From article PMC7862700, “An all-to-all approach to the identification of sequence-specific readers for epigenetic DNA modifications on cytosine”
